Compound activity: PubChem BioAssay, The Scripps Research Institute Molecular Screening Center
Shown are actives, neighbours in structure and some others; about 1.3% of the full set was active somewhere.
LYPLA2 inh: LYPLA2 inhibitors, primary screen, counter-screen for PME1 inhibitor project, biochemical, fluorescence polarization, FP-Rh probe ABPP; AID 2177, 2009; recombinant LYPLA2; 0.38% of 320,000 active; Acyl-protein thioesterase 2 (Homo sapiens), O95372; inhibition, % at 5.9 µM;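 active = inhibition above the screen-wide mean plus 3 SD, limit set per campaign, cut at about 26% in these data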
Target sequence (O95372 whole entry, looked up): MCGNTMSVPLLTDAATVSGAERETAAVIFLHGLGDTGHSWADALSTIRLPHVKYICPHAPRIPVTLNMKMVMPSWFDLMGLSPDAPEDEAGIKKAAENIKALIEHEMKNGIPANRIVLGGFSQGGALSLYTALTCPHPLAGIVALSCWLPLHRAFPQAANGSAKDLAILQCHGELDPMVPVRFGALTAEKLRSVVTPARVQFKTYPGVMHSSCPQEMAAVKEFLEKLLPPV
Fam108B counter: mouse Fam108B serine hydrolase inhibitors, primary screen, counter-screen for RBBP9 inhibitor project, biochemical, fluorescence polarization; 0.33% of 300,000 active; recombinant Fam108B, FP-Rh probe fluorescence polarization; inhibition, % at 9.51 µM;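 active = inhibition above the screen mean inhibition plus 3 SD, computed separately per campaign, cut at about 18% in these data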;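 also: inhibitors lower polarization as less probe binds the enzyme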
LYPLA1 inh: LYPLA1 inhibitors, primary screen, counter-screen for PME1 inhibitor project, biochemical, fluorescence polarization, FP-Rh probe ABPP | Acyl-protein thioesterase 1 (Homo sapiens), O75608 | recombinant LYPLA1 | inhibition, % at 5.9 µM | 0.16% of 320,000 active | AID 2174, 2009;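 active = inhibition above the mean of all tested compounds plus 3 SD, set per campaign, cut at about 14% in these data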;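 also: inhibitors block serine hydrolase probe labeling of LYPLA1 so polarization falls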
PREPL inh: PREPL enzyme inhibitors, primary screen, biochemical, fluorescence polarization; Prolyl endopeptidase-like (Homo sapiens), Q4J6C6; recombinant PREPL, fluorescence polarization activity-based probe; inhibition, % at 5.96 µM; 0.68% of 320,000 active; in the data active = inhibition above about 43%
PME-1 primary: PME-1 inhibitors via competitive probe labeling, primary screen, biochemical, fluorescence polarization, FP-Rh probe, HTS; recombinant PME-1; inhibition, % at 5.9 µM; 0.53% of 320,000 active;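 active = inhibition above the campaign mean of all compounds plus 3 SD, cut at about 26% in these data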;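 also: competitive labeling of PME-1 active site by serine hydrolase directed probe; inhibitors block probe labeling so polarization falls and inhibition rises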
Target sequence (Q9Y570 whole entry, looked up): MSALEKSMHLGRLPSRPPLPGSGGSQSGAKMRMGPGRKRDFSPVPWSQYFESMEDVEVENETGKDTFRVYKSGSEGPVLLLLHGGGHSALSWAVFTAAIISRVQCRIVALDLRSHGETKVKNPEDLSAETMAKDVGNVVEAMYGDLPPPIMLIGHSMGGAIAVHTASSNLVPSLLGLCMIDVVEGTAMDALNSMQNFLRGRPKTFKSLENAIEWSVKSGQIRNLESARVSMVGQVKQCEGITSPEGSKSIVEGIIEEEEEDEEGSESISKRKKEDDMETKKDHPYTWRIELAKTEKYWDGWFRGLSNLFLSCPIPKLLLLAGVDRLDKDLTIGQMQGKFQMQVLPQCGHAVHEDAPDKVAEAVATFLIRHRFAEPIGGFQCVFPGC
LYPLA2 confirm: LYPLA2 inhibitors, retest, confirmation, counter-screen for PME1 inhibitor project, biochemical, fluorescence polarization, FP-Rh probe ABPP; recombinant LYPLA2; inhibition, % at 5.9 µM; AID 2232, 2010; 72% of 1,100 active; shares compounds with LYPLA2 inh;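 active = mean inhibition across replicates above the hit cutoff set in the primary screen, cut at about 26% in these data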;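 also: blocked labeling of the enzyme by serine hydrolase FP-Rh probe lowers polarization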
LYPLA2 gel ABPP: LYPLA2 inhibitors in proteome, late-stage follow-up, gel-based competitive ABPP, fluorescence, assay provider | shares compounds with LYPLA2 inh | rhLYPLA2 in mouse brain proteome, gel ABPP FP-Rh | inhibition, % at 20 µM | 30% of 150 active;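 active = inhibition of LYPLA2 enzyme probe labeling above about 50%, limit read from the data; inactive = inhibition below that limit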;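 also: loss of FP-Rh probe labeling of the LYPLA2 gel band measured as band density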
A number is an active result; - = inactive; . = no result shown.

SMILES	LYPLA2 inh	Fam108B counter	LYPLA1 inh	PREPL inh	PME-1 primary	LYPLA2 confirm	others
CC(C)N1CCc2c(sc(NC(=O)c3ccc(C(=O)c4ccccc4)cc3)c2C(N)=O)C1	26	-	-	-	-	31
Cc1ccc(N(CC(=O)NCC2CCCO2)C(=O)CCC(=O)Nc2nccs2)cc1C (centres undefined)	-	-	-	-	-	.
COC(=O)c1ccc(NC(=O)C(=O)N2CCN(C(=S)Nc3ccccc3OC)CC2)cc1	-	-	-	-	-	.
CC(=O)NC1=NN(C(C)=O)C(C)(c2ccc(C)o2)S1 (centres undefined)	-	-	-	-	-	.
Cn1c(=O)c2c(ncn2CC(=O)N/N=C/C(Br)=C/c2ccccc2)n(C)c1=O	27	-	-	-	-	39
Cc1ccc(C(CNC(=O)C(=O)Nc2ccc3c(c2)OCCO3)N2CCN(C)CC2)cc1 (centres undefined)	44.3	-	-	-	-	-
O=C(O)c1cc(NCc2ccc3c(c2)OCO3)ccc1N1CCOCC1	-	-	-	-	-	.
O=C(CSc1nc(=O)n2ccccc2n1)NC1CCCCC1	-	-	-	-	-	.
COc1ccc(CN(CC(=O)NCc2ccc(F)cc2)C(=O)CCC(=O)Nc2ccccn2)cc1	-	-	-	-	-	.
CCN(CC)S(=O)(=O)c1ccc(N2CC(C(=O)NC3(C)CCS(=O)(=O)C3)CC2=O)cc1 (centres undefined)	-	.	-	-	-	.
O=C1C2CCCN2C(=O)N1CCCCN1CCN(c2cccc(Cl)c2)CC1 (centres undefined)	39	-	-	-	-	36
O=C(O)c1ccccc1NC(c1ccccc1)c1ccc(Cl)cc1 (centres undefined)	-	-	-	-	-	.
CCOC(=O)N1CCC(NC(=O)c2cc3cc4cc(OC)ccc4nc3o2)CC1	35.0	-	-	-	-	31.5
Cc1ccc(C(=O)Nc2cccc(C(=O)NC3CCCCC3)c2)cc1	30.1	-	-	-	-	30.9
CCn1nc(C)cc1C(=O)N1CCCC(N2CCN(c3cccc(Cl)c3)CC2)C1 (centres undefined)	45.9	-	-	-	-	46.5
c1ccc(NC2=NCCN2CCCC2CCCCC2)cc1	-	-	-	-	-	.
CCOC(=O)c1cnc2cc3c(cn2c1=O)CCCC3	-	-	-	-	-	.
O=C(c1ccc(N2CCCC2=O)cc1)N1CCN(c2ccc(Cl)cc2)CC1	53.2	-	-	-	-	54.8	LYPLA2 gel ABPP=-
CCCN(CC(=O)Nc1ccccc1OC)C(=O)c1ccc(COc2ccccc2)o1	-	.	-	-	-	.
O=C(NCCCC1CCCC1)C1CCC(=O)N(Cc2ccc(Cl)cc2)C1 (centres undefined)	28	-	-	-	-	34
CCc1nnc2c(NCCc3ccccc3)nc3ccccc3n12	-	-	-	-	-	.
COc1cc(/C=C(\C#N)C(=O)NCc2ccccc2)ccc1OCc1ccc(C(=O)O)cc1	41	-	-	-	-	29
O=C(c1ccccc1)c1ccc(C(=O)N2CCOCC2)cc1	-	-	-	-	-	.
CC(=O)N1c2ccc(S(=O)(=O)N3CCC(C(=O)N4CCN(c5ccc(Cl)cc5)CC4)CC3)cc2CC1C (centres undefined)	92	-	-	-	-	92	LYPLA2 gel ABPP=75
C(=N\n1cnnc1)/c1cccc(OCCOc2ccccc2)c1	-	-	-	-	-	.
SMILES	LYPLA2 inh	Fam108B counter	LYPLA1 inh	PREPL inh	PME-1 primary	LYPLA2 confirm	others
O=C(Cn1cnc2ccccc2c1=O)c1ccc(OC(F)F)cc1	52	-	-	-	-	67	LYPLA2 gel ABPP=70
CCCC(=Nc1ccccc1)C1=C(O)C(C(=O)OC)C(C)(C)CC1=O (centres undefined)	-	-	-	-	-	.
Cc1ccc(NC2=C/C(=N/S(=O)(=O)c3cccs3)c3ccccc3C2=O)cc1C	-	-	-	-	-	.
Cc1c(Nc2ccc3nonc3c2[N+](=O)[O-])c(=O)n(-c2ccccc2)n1C	31.6	-	-	-	-	36.6
Cc1cccc(OCC(=O)N(Cc2ccco2)C2CCS(=O)(=O)C2)c1C (centres undefined)	-	-	-	-	-	.
CC(=O)c1ccc(N2CCN(C(=O)CCCc3nc4ccccc4s3)CC2)cc1	42	-	-	-	-	44
CCOc1ccc(C(=O)Cn2cnc3ccccc3c2=O)cc1	34	-	-	-	-	-
CCc1ncc(CN2CCCC(C(=O)Nc3ccc(-c4cscn4)cc3)C2)cn1 (centres undefined)	-	-	-	-	-	.
N#C/C(=C\c1ccc(OCc2ccc(C(=O)O)cc2)cc1)C(=O)NCc1ccccc1	40	-	-	-	-	33
COc1ccc(NC(=O)CSc2nccn2Cc2ccc(F)cc2)cc1	-	-	-	-	-	.
Cc1ccc(C(=O)O)cc1-c1ccc(/C=C2\SC(=O)N(CC(=O)Nc3ccccc3)C2=O)o1	27.4	-	-	-	-	25.9
COc1ccccc1NCC(=O)N/N=C/c1c(O)ccc2ccccc12	-	-	-	-	-	.
COC(=O)c1ccc(NC(=O)C(=O)N2CCN(C(=S)Nc3cccc(C)c3C)CC2)cc1	50.3	-	-	-	-	42.4
O=C(NC(=S)N1CCN(c2ccc(C(F)(F)F)cc2[N+](=O)[O-])CC1)c1cccs1	36	-	-	-	-	30
COc1ccc(NC(=O)c2ccc(Cn3cc(Cl)cn3)cc2)cc1	-	-	-	-	-	.
O=[N+]([O-])c1ccccc1/C=C\C=N\N1CCN(c2ccccc2)CC1	40.0	-	-	-	-	36.1
O=[N+]([O-])c1ccc(CN2CCOCCOCCN(Cc3ccc([N+](=O)[O-])cc3)CCOCC2)cc1	37	-	-	-	-	-
COc1ccc(-c2nn(C)c3sc(C(=O)NCc4ccco4)cc23)cc1OC	-	-	-	-	-	.
Cc1cccc(NC(=O)CN2C(=O)S/C(=C\c3cc(C)n(C)c3C)C2=O)c1	57.0	-	-	-	-	76.8	LYPLA2 gel ABPP=60.0
O=C(O)CN1C(=O)/C(=C\c2cc(Br)ccc2OCc2ccc(F)cc2)SC1=S	41	-	-	-	-	44
CCOc1cc(CN2CCN(c3cccc(C(F)(F)F)c3)CC2)ccc1O	28	-	-	-	-	29
